# TDP1 cell CPT: growth inhibition of DT40 Tdp1-/-;hTDP1 cells with camptothecin (screen for TDP1 inhibitors); Potency, µM (highest dose often 46.2 µM), inactives show at the top dose activity change, negative = growth inhibition, actives largely listed as inhibitors; actives 12% (n = 420,000); chicken DT40 Tdp1-/-;hTDP1 cells + 20 nM CPT, ATP luminescence, 48 h; also: potency is read from the fitted curve at half-maximal effect; nearly all actives have a fitted effect of over 55% in size
#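 Cell growth measured by CellTiter-Glo luminescence after a minimum 48 h, 37 C compound exposure with 20 nM CPT in Tdp1-knockout DT40 cells stably expressing hTDP1, seeded 400/well; qHTS titration format.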
# TDP1 cell noCPT: qHTS for Inhibitors of human tyrosyl-DNA phosphodiesterase 1 (TDP1): qHTS in cells in absence of CPT. DT40 Tdp1-/- hTDP1 cells, no CPT, ATP luminescence, 48 h. Potency, µM (top dose mostly 46.2 µM), for inactives: at the highest dose activity change, negative = growth inhibition, hits mostly inhibitors. actives 15% (n = 420,000). AID 686978, 2013; also: potency is read from the fitted curve at half-maximal effect; nearly all actives have a fitted effect of over 55% in size
#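 No-CPT arm: Tdp1-/-;hTDP1 DT40 cells (400/well) plus compounds, incubated ≥48 hr at 37 °C. Readout CellTiter-Glo luminescence.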
# ELG1 repair inh: inhibitors of ELG1-dependent DNA repair in HEK293T cells; HEK293T ELG1-luciferase reporter, luminescence, 16 h; DNA damage induced by 5-fluorouridine; Potency, µM (titrated, usually from 46.1 µM), for the others: at the top dose activity change, negative = inhibition, actives largely listed as inhibitors; actives 2.3% (n = 330,000); AID 504467; also: potency is read from the fitted curve at half-maximal effect; nearly all actives have a fitted effect of over 55% in size
#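 Quantitative HTS, concentration-response format. 2,000 cells/well co-treated with 5-fluorouridine and compound, 16 hr in 5% CO2 at 37 °C; ONE-Glo luminescence read after 30 min.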
# IL-1B inflam inh: inhibitors of inflammasome signaling (IL-1 beta secretion); THP-1 LPS/ATP IL-1B secretion, AlphaLISA, 16 h; hits give low values; activity change, % at 57.5 µM; actives 4.7% (n = 360,000); AID 743279; in the data active = activity change below about -50%; inconclusive = mostly about -30% to -49%
#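 THP-1 cells pretreated 1 hr with compounds (up to 57.5 uM final), then stimulated with LPS (250 ng/mL final) plus ATP (1.25 mM final); secreted IL-1B measured by AlphaLISA after 16 hr, decreased signal indicating inhibition.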
# Giardia kill: Giardia lamblia killing; activity change, % at 7.66 µM, hits read low; Giardia lamblia trophozoite viability; actives 0.15% (n = 340,000); in the data active = activity change below about -80%; inconclusive = between about -30% and that limit;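 also: parasites exposed to compound for two days anaerobically before the ATP read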
#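 Each well holds 100 Giardia trophozoites and compound. After two days (48 hrs) at 37 deg C in anaerobic conditions, ATP is quantified by luminescence.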
# TDP1 block: inhibitors of human tyrosyl-DNA phosphodiesterase TDP1; Q9NUW8; recombinant TDP1, AlphaScreen DNA substrate cleavage; Potency, µM (highest dose often 130 µM), for inactives: at the highest dose activity change, negative = inhibition, usual class: inhibitors; actives 0.28% (n = 350,000); also: potency is read from the fitted curve at half-maximal effect; nearly all actives have a fitted effect of over 40% in size
# Target sequence (Q9NUW8 whole entry, looked up): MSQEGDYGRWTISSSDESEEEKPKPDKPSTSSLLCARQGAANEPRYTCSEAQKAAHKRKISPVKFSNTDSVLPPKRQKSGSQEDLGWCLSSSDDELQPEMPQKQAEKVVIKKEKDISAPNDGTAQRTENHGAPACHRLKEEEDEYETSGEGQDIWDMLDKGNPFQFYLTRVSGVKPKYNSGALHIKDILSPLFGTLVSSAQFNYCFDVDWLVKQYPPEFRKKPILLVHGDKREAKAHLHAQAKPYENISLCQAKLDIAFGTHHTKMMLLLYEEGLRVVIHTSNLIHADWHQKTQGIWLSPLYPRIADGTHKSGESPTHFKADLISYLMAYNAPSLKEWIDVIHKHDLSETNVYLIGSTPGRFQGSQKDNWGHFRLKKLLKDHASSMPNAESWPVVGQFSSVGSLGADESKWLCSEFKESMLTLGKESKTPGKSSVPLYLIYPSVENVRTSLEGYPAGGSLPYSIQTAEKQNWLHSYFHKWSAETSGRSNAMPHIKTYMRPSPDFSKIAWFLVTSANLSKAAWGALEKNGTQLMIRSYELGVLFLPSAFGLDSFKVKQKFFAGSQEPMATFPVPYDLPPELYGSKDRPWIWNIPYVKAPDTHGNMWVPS
#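 Steps: enzyme plus compound, 15 min RT; add biotin/phosphotyrosine-FITC oligonucleotide (15 nM final), react 5 min; add donor/acceptor beads (10 ug/ml final), 10 min; read AlphaScreen. Tdp1 at 1 nM final.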
# Numbers without * were called inactive; ? = inconclusive; . = not tested or not shown; [ ] = another dose, or the depositor's remark. Hits are enriched below; roughly 19% of the tested compounds scored in any of these assays. Unless noted, calls follow the shape of the dose curve; as a rule, active = well fitted curve in the direction sought with a large enough effect; inconclusive = small, poorly fitted or top-dose-only effect, or another doubt; inactive = no such curve, though single readings can be large; an effect the other way counts as inactive or inconclusive. % is scaled to controls: 0 for no effect and ±100 for the full control effect.
SMILES,TDP1 cell CPT,TDP1 cell noCPT,ELG1 repair inh,IL-1B inflam inh,Giardia kill,TDP1 block
CCN(CC)c1cc(C)c2cc(NC(=O)c3cccc(F)c3)ccc2n1,?,23µM*,.,.,.,12%
CCCOc1ccc(F)cc1-c1cc(C(=O)NCCOC)[nH]n1,-20%,-26%,.,-1,.,.
O=C(Nc1ccc2nc(-c3cccs3)c(-c3cccs3)nc2c1)N1CCCC1,?,?,.,.,6,0%
Cc1cc2ccccn2c1C(C[N+](=O)[O-])c1ccc(N(C)C)cc1 (stereo not given),16µM*,?,4%,7,-20,10%
CN(C)C(=O)n1nnnc1Cc1ccc(-c2ccccc2)cc1,.,.,.,.,.,3%
CCOC(=O)C1=C(C)NC(C)=C(C(=O)OCC)C1c1ccccc1C=CC(=O)OC(C)(C)C,.,.,.,.,.,0%
O=C(COc1ccc(F)cc1)Nc1cc(S(=O)(=O)N2CCCCC2)ccc1N1CCCCC1,13µM*,18µM*,?,-6,-6,.
CC1=NNC(=O)c2ccccc2O1,-28%,-28%,0%,2,-4,-8%
COc1ccc(N2CCN(C(=O)C(CC(C)C)NS(=O)(=O)c3ccc4nc(C)sc4c3)CC2)cc1 (stereo not given),12µM*,-82%,.,.,.,-1%
Cc1oc2ccc(O)c(CN3CCOCC3)c2c1C(=O)Nc1ccccc1,-15%,-4%,.,.,.,4%
C[C@H](CO)N1C[C@H](C)[C@H](CN(C)Cc2ccncc2)Oc2ccc(NC(=O)Nc3ccc(C(F)(F)F)cc3)cc2CC1=O,3.3µM*,4.6µM*,?,-10,0,1%
O=C(Nc1cccc(C(=O)O)c1)Nc1ccc2c(c1)OCO2,-14%,-17%,2.6µM*,-13,?,2%[56.1 µM]
Cc1nc(NC(=O)/C=C/c2ccco2)sc1C,5.2µM*,5.8µM*,?,22,0,-3%
CCN(CC)S(=O)(=O)c1cc(C(=O)Nc2cc(C)on2)ccc1Cl,-27%,?,16µM*,-6,-28,.
O=C(Cc1c(F)cccc1Cl)N1CCN(S(=O)(=O)c2cccs2)CC1,-2%,-1%,21%,18,-2,0%
C[C@@H]1CC[C@]2(C(=O)O)CC[C@]3(C)C(=CCC4[C@@]5(C)C[C@@H](O)[C@H](O)[C@@](C)(CO)C5[C@H](O)C[C@]43C)C2[C@H]1C (stereo not given in full),.,.,.,.,.,6%
COc1cc2c(cc1OC)CN(C(=O)CCCOc1ccc(Cl)cc1Cl)CC2,16µM*,18µM*,?,?,-5,10%
Cc1ccc(F)c(S(=O)(=O)NC(=O)C2(C)CCN2C(=O)c2sccc2C)c1 (stereo not given),8%,-2%,.,7,.,.
Cc1cccc(-c2ocnc2C(=O)Nc2ccccc2NC(=O)c2ccccn2)c1,0.92µM*,0.29µM*,-5%,?,-5,9%
CCCCn1c(SCC(N)=O)nc2c(sc3ccccc32)c1=O,?,?,?,-21,31,0%
COc1ccc(-n2c(=O)c(CCc3ccccc3)nc3cnc(N(C)C)nc32)cc1,8%,9%,.,.,.,.
COc1cccc(S(=O)(=O)Nc2ccc3c(c2)[C@H]2C[C@H](CC(=O)N[C@@H](C)c4ccccc4)O[C@H](CO)[C@H]2O3)c1,?,15µM*,.,-15,.,.
Cc1ccc(-c2cc(-c3coc4ccccc4c3=O)c3c(n2)-c2ccccc2OC3)cc1,?,-26%,.,.,.,3%
CC(C)c1c(C(=O)NCc2cccnc2)cnn1-c1nccc(-c2ccccc2F)n1,27%[9.04 µM],?,.,.,.,.
CCCCn1c(NCc2ccc3c(c2)OCO3)nc2ccccc21,?,26µM*,-14%,-51*,-3,3%
Nc1nonc1-c1nc2ccccc2n1CC(=O)N/N=C\c1ccc(-c2ccc(Cl)cc2)o1,7.3µM*,3.7µM*,16%,?,18,5%
